# Shown are actives, neighbours in structure and some others; about 7.8% of the full set was active somewhere.
# HCMV inh – inhibitors of human cytomegalovirus. HFF cells, HCMV-luciferase reporter, 72 h; hits give low values. activity change, negative = inhibition, % at 57.5 µM. 4.5% of 410,000 active; in the data active = activity change below about -60%; inconclusive = no clear call, values can overlap the other calls; inactive = above about -39%
#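 HFF cells seeded 16 h at 37C, treated with compounds, infected with luciferase-reporter HCMV at MOI 1 PFU/cell; luciferase read at 72 h post infection, normalized to buffer-only and Salinomycin controls.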
# Vaccinia Venus – inhibitors of vaccinia virus (Venus reporter); Vaccinia virus Venus reporter expression, fluorescence; 0.46% of 330,000 active; AID 720580; Potency, µM (doses to about 36.5 µM), inactives show top-dose activity change, negative = inhibition, most hits filed as inhibitors; calls by dose curve; tested in A549 cells; note: potency is the fitted concentration of half-maximal effect; nearly all actives have a fitted effect of over 30% in size
# Lassa entry inh – blocks Lassa virus binding to or entry into cells | Lassa virus pseudotype entry inhibition, cell reporter | AID 540256 | Potency, µM (doses to about 37.9 µM), for the others: top-dose activity change, negative = inhibition, usual class: inhibitors | 1.2% of 300,000 active; calls by dose curve; tested in HEK293 cells; note: potency is the fitted concentration of half-maximal effect; nearly all actives have a fitted effect of over 50% in size
# Marburg entry inh – inhibitors of Marburg virus binding or cell entry; Marburg virus pseudotyped entry inhibition, cell reporter; Potency, µM (top dose mostly 37.8 µM), without a hit: at the highest dose activity change, negative = inhibition, usual class: inhibitors; 1.8% of 300,000 active; calls by dose curve; tested in HEK293 cells; note: potency is the fitted concentration of half-maximal effect
# VACV mCherry inh – inhibitors of vaccinia virus infection (mCherry reporter signal). Potency, µM (series often up to 36.5 µM), without a hit: at the top dose activity change, negative = inhibition, hits mostly inhibitors. Vaccinia virus mCherry reporter infection, fluorescence. AID 720579. 0.63% of 310,000 active; calls by dose curve; tested in A549 cells; note: potency is the fitted concentration of half-maximal effect; nearly all actives have a fitted effect of over 35% in size
# HCV inh – blocks hepatitis C virus | Huh7.5.1 HCVcc-Cre infection, luciferase reporter, 44 h | Potency, µM (highest dose often 41.8 µM), without a hit: at the top dose activity change, negative = inhibition, most hits filed as inhibitors | 3.4% of 340,000 active | AID 651820; active = well fitted inhibition curve with a large enough effect; inconclusive = small, poorly fitted or top-dose-only effect, or another doubt; inactive = no such curve, though single readings can be large or run the other way; note: potency is the fitted concentration of half-maximal effect
#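 Infectious HCVcc-Cre (~0.5 moi) was added to cells just after compound, with cells seeded 4 h earlier at 1,000 per well. Luciferase activity after 44 h culture reported infection; substrate was incubated 15 min at room temperature before reading.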
# Starred values were filed as active, the others as inactive; i = inactive; ? = inconclusive; · = no result shown; + = active, no number; [ ] = remark or other dose. % is set by controls: 0 for no effect and ±100 for the full control effect.
SMILES,HCMV inh,Vaccinia Venus,Lassa entry inh,Marburg entry inh,VACV mCherry inh,HCV inh
Cc1nonc1NC(=O)CSc1nc2ccccc2[nH]1,-4,0%,?,8%,i,10%
CC(C)c1ccccc1NC(=O)C(Cc1c[nH]c2ccccc12)NC(=O)OC(C)(C)C (stereo not given),-22,-13%,?,?,-8%,·
CC(CN1c2ccccc2Sc2ccccc21)N(C)C (stereo not given),6,-15%,?,1.1µM*,-18%,3%[8.37 µM]
COc1ccccc1CNC(=O)c1ccc(-c2nc(CS(=O)(=O)c3ccc(C)cc3)c(C)o2)cc1,12,-21%,-25%[46.1 µM],·,-24%,·
CCOc1ccc(C(=O)CCC(=O)Nc2cccc(S(=O)(=O)N3CCCCC3)c2)cc1,-13,-11%,10µM*,?,-3%,?
O=S(=O)(Nc1ccc(-c2ccc3nncn3n2)cc1)c1cc(F)ccc1F,-17,-11%,6%,-5%[46.1 µM],?,5%
O=S1(=O)N=C(Nc2nc3c(s2)CCCC3)c2ccccc21,55,-23%,7.1µM*,?,-18%,-7%
CCC[C@@H](CN[C@@H](CNC)C(C)C)NCCCCc1ccccc1,?,?,·,·,i,?
CCc1cc(C(=O)NNC(=O)CCl)sc1C,-64*,·,?,?,·,-15%
CCOC(=O)c1nnn(CC(=O)Nc2cc(F)ccc2F)c1C(=O)OCC,23,-1%,19%,15%,-10%,4%
O=c1c2cc3ccccc3nc2ncn1CCc1ccc(Cl)cc1,11,-6%,·,·,1%,·
COc1ccc(CCN(C)CC(O)c2ccccc2)cc1OC (stereo not given),-74*,-6%,20%,3%[46.1 µM],-2%,-8%
Cn1c(-c2cccc(F)c2)nc2c1c(=O)[nH]c(=O)n2Cc1ccccc1,31,-12%,8.9µM*,0%[46.1 µM],?,0%
NC(Cc1ccc(O)cc1)C(=O)NN=Cc1ccc(N(CCCl)CCCl)cc1 (stereo not given),-17,-18%,4µM*,1.3µM*,-2%,?
COc1cccc(NC(=S)Nc2cc(C)cc(C)n2)c1,-67*,-4%,8%,?,-5%,?
CCOC(=O)Cn1c(COc2ccccc2OC)[n+](C)c2ccccc21,22,·,·,·,·,?
CC(=O)c1cccc(NS(=O)(=O)c2ccc(N/C=C\C(=O)c3ccc(F)cc3)cc2)c1,?,?,?,?,·,11µM*
Cc1nc2nc(C)c(CCC(=O)NCc3ccccc3)c(C)n2n1,16,0%,-17%[46.1 µM],1%[46.1 µM],-4%,·
CCOc1ccc(C(C(=O)NC2CCCC2)N(Cc2ccccc2)C(=O)c2nsc(Cl)c2Cl)cc1 (stereo not given),6,·,·,·,·,?
CC(=O)n1cc(C(C[N+](=O)[O-])SCCN)c2ccccc21 (stereo not given),·,·,?,21µM*,·,?
Cc1ccc(CNC(=O)c2cn(C3CCCCC3)c(=O)c3c2c2ccccc2n3C)o1,22,-13%,-28%,?,-23%,-1%
CC1COCC(C)N1C1=C(Cl)C(=O)c2ccccc2C1=O (stereo not given),91,-2%,?,?,-7%,11µM*
CCOc1ccc(NC(=O)c2cc3sc(Cl)cc3n2CC)cc1,-33,?,·,4%[46.1 µM],-28%,·
Cc1cccc(CNC(=O)C2CCN(c3nnc(-n4c(C)ccc4C)s3)CC2)c1,7,-9%,-5%[46.1 µM],-6%[46.1 µM],-8%,·
O=C(CC1CC1)N1CC(=O)N2[C@@H](CO)[C@@H](c3ccc(Br)cc3)[C@@H]2C1,-21,·,·,·,·,·
SMILES,HCMV inh,Vaccinia Venus,Lassa entry inh,Marburg entry inh,VACV mCherry inh,HCV inh
CCCCc1ccc(NC(=O)c2ccc(NS(C)(=O)=O)cc2)cc1,33,-9%,?,6%,i,?
CN1CCN(CCNC(=O)c2ccc3nc(-c4ccc(F)cc4)c(-c4ccc(F)cc4)nc3c2)CC1,-33,?,-26%[46.1 µM],?,-26%,2.2µM*
CN(Cc1ccccc1)C(=O)COC(=O)c1ccccc1SCC(=O)N1CCCC1,-61*,-6%,7%,-2%,-18%,5%
COc1ccc(CNC(=O)c2ccc(-c3ccccc3)cc2)cc1,60,-8%,?,2%,-15%[1.46 µM],-23%
CCOC(=O)CC(NC(=O)N1CCC(CN2CCC(C)CC2)CC1)c1ccccc1 (stereo not given),2,-13%,?,·,-10%,·
O=[N+]([O-])c1ccc(N/N=C2/CCCCC2c2ccccn2)cc1 (stereo not given),17,-6%,?,1.1µM*,-21%,?
O=C(NC[C@@H]1CCCN2CCCC[C@H]12)c1cnn(-c2nccc(-c3cc4ccccc4o3)n2)c1C1CC1,·,-12%,·,·,-22%,·
Cc1ccc(Nc2cc(C)nc(-c3ccccc3O)n2)cc1,26,·,8%,?,·,?
CCOC(=O)c1c(-c2ccccc2)oc2cc(CN(C)C)c(O)c(CN(C)C)c12,-106*,·,?,?,·,10µM*
Oc1cccc(Nc2ncnc3sc4c(c23)CCCC4)c1,-10,?,?,·,?,·
CN1C(c2ccccc2)CC(C)(O)CC1c1ccccc1 (stereo not given),-33,·,·,·,·,·
COc1ccc(NC(=O)CSc2nc3c(c(=O)[nH]2)CCC3)cc1,-4,1%,14%[46.1 µM],23%[46.1 µM],-14%,·
N=c1oc2c3c4c(cc2cc1C(=O)Nc1ccccc1)CCCN4CCC3,·,34%,?,-2%,-4%,7.9µM*
COc1ccc(-c2cn[nH]c2-c2ccc(OCc3ccccc3F)cc2O)cc1OC,-61*,?,·,·,?,11µM*
O=C(CC(c1ccccc1)c1ccccc1O)N1CCCCC1 (stereo not given),-82*,·,·,·,·,0%
Cc1oc(-c2cccc(Cl)c2)nc1CSc1nc2ncccc2[nH]1,-19,-6%,28%[46.1 µM],·,-5%,·
O=C(C1CCN(c2ncnc3c2nc2n3CCCCC2)CC1)N1CCN(c2ccccc2)CC1,-38,-13%,-5%[46.1 µM],·,-1%,·
Cc1ccc(Cl)cc1N(CC(=O)Nc1cccc(N(C)S(C)(=O)=O)c1)S(C)(=O)=O,-17,-14%,6%,13%[46.1 µM],-23%,-7%
Cc1noc(C)c1S(=O)(=O)N(C)C[C@H]1Oc2ccc(NS(=O)(=O)c3cn(C)cn3)cc2C(=O)N([C@H](C)CO)C[C@@H]1C,-5,-10%,·,·,i,3.5µM*
O=C(NC1=C(NC2CCS(=O)(=O)C2)C(=O)c2ccccc2C1=O)c1ccccc1 (stereo not given),-99*,·,·,·,·,?
CC(C)C(=O)Nc1ccc(COc2ccccc2CN(Cc2ccccc2)C(=O)OC(C)(C)C)cc1,-74*,6%,·,·,?,-5%[8.37 µM]

# Source: PubChem (National Center for Advancing Translational Sciences (NCATS))
